# Source: the supplement of paper PMC12636033
# ± gives the standard deviation of the averaged measurements. The full ranking holds about 33,000 sequences; the median of “E-score (rank enrichment, -0.5 to 0.5)” is about -0.0068, and the highest 2% start at about 0.24. The sample as a whole holds a higher share of the highest values than the screen did.
# System: muMax20 (Max(13-93) K31hArg/K57hArg, M65Nle)
# Assay: PBM 8-mer E-score (E-score (rank enrichment, -0.5 to 0.5)); higher = stronger preferential binding
# Protocol: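 Protein binding microarray (universal PBM chip covering all 10-mers in fixed probe flanks) with chemically synthesized human Max(13-93) bHLH-LZ analogs (not full-length Max) bearing noncanonical residues (hArg, Tha, Aib, Nle at 65) and aromatic Cys staples. Read-out per 8-mer (and its reverse complement): E-score (rank-based enrichment, -0.5 to 0.5) and Z-score of median probe intensity.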
row,Sequence,PBM 8-mer E-score
1,CTAAAGAA,0.0925 ± 0.088
2,ACGCTCGC,0.0344 ± 0.16
3,GTAATATA,0.267 ± 0.012
4,ATAATCAG,0.32 ± 0.072
5,ATGCAATC,0.126 ± 0.089
6,AAGAGACC,0.0547 ± 0.019
7,TCCCGACA,-0.0715 ± 0.11
8,ATTCGACG,0.0309 ± 0.1
9,GGTATCTA,-0.022 ± 0.064
10,CTATTATA,0.0941 ± 0.095
11,ACACACGT,0.338 ± 0.01
12,ACAGAATG,0.088 ± 0.021
13,ATTAAATA,0.2 ± 0.025
14,CAGTTAGG,0.0928 ± 0.049
15,AAAAAGCA,0.218 ± 0.046
16,CATGCCAA,0.158 ± 0.078
17,CTGTAAAA,0.0545 ± 0.043
18,ACCCACCC,0.299 ± 0.091
19,ACCCGAGG,-0.1291 ± 0.0004
20,ATTTCATC,0.17 ± 0.077
21,CAGTAGAC,-0.021 ± 0.044
22,CACGTGCA,0.451 ± 0.049
23,ATTACAGA,0.0555 ± 0.062
24,CCTTTACG,0.24 ± 0.01
25,GGGGTACC,-0.196 ± 0.038

row,Sequence,PBM 8-mer E-score
1,GCGTGACC,0.0743 ± 0.024
2,GCATATAA,0.113 ± 0.027
3,AGTACATA,0.147 ± 0.081
4,ATGTGTAA,0.204 ± 0.046
5,CCGTGTAA,-0.147 ± 0.048
6,AGGGAACC,-0.237 ± 0.012
7,ATCCTAGC,0.247 ± 0.0046
8,ACACATAT,0.184 ± 0.053
9,CATTAACA,0.22 ± 0.1
10,GCTCGTTA,0.0811 ± 0.07
11,AAAAACGA,0.297 ± 0.0076
12,GTCGCGCA,-0.0658 ± 0.12
13,AAGGATAC,-0.00358 ± 0.02
14,AATATAGT,0.219 ± 0.013
15,CATGTTTC,0.143 ± 0.045
16,AGTGTCCC,-0.0112 ± 0.012
17,ACTATATA,0.235 ± 0.028
18,AGCTCTTG,0.00816 ± 0.055
19,GAAGCTTA,0.129 ± 0.018
20,AATTATAT,0.147 ± 0.044
21,TAACGGTA,0.204 ± 0.011
22,CCATGTGC,0.265 ± 0.12
23,AAAACCTC,0.104 ± 0.039
24,TACGGCTA,-0.0274 ± 0.029
25,AAAATGGA,0.298 ± 0.036

row,Sequence,PBM 8-mer E-score
1,ACTTCAAC,0.11 ± 0.041
2,GTGAATTA,0.191 ± 0.067
3,CTGTATAA,0.191 ± 0.029
4,CTACTTCA,0.00799 ± 0.001
5,CCCCGAAA,-0.0496 ± 0.15
6,CACGTGCG,0.462 ± 0.035
7,ACACGCGC,0.0651 ± 0.19
8,GTGGTAAC,0.102 ± 0.049
9,ATATAATA,0.302 ± 0.0079
10,ATCTTGAC,0.00194 ± 0.029
11,CATGGTAG,0.0279 ± 0.022
12,CTCTGCTA,-0.193 ± 0.028
13,CTAATCAG,-0.0349 ± 0.028
14,AACACATC,0.0883 ± 0.011
15,AAACTATA,0.192 ± 0.05
16,ATTAGATA,0.262 ± 0.057
17,GACGTTGA,0.0147 ± 0.11
18,AATATTAT,0.25 ± 0.026
19,ATCCTCAT,-0.11 ± 0.076
20,ATAGTTAG,0.0831 ± 0.052
21,AGGCGCAA,-0.0721 ± 0.067
22,CCCACCCA,0.269 ± 0.099
23,TATAAAGA,0.252 ± 0.053
24,ATACTAAA,0.242 ± 0.038
25,ACCCAGAC,-0.109 ± 0.007

row,Sequence,PBM 8-mer E-score
1,ATCCTACA,-0.0539 ± 0.011
2,AACGTGCC,-0.0196 ± 0.033
3,AAACGGGC,0.0187 ± 0.03
4,ATGTTGTG,0.145 ± 0.062
5,AGTATAGC,-0.0321 ± 0.19
6,AGCCAATC,-0.047 ± 0.088
7,GGGCGGGA,0.256 ± 0.051
8,GTGAGCGA,-0.125 ± 0.059
9,CGGCGTCC,-0.114 ± 0.047
10,AATACACA,0.308 ± 0.05
11,AAACGGAA,-0.0336 ± 0.073
12,GCCTGTTA,0.0517 ± 0.1
13,ATTGACTA,-0.0128 ± 0.0061
14,CCCCCTCG,-0.0378 ± 0.01
15,CATTTATA,0.175 ± 0.032
16,AACATGAA,0.0865 ± 0.011
17,AAGTGTGA,0.0524 ± 0.053
18,CCATGTTA,0.109 ± 0.039
19,AGATAGAG,-0.0243 ± 0.056
20,AAAAAACA,0.272 ± 0.11
21,AAAATATA,0.21 ± 0.055
22,CTGATATA,0.0184 ± 0.051
23,AAATACAA,0.19 ± 0.018
24,AAGCGAGG,-0.129 ± 0.12
25,CAAGCGCC,-0.192 ± 0.11

row,Sequence,PBM 8-mer E-score
1,AGAAATAC,0.0602 ± 0.05
2,AGGTGTTG,-0.0311 ± 0.062
3,ATCTCAGC,-0.206 ± 0.11
4,AAACTCGG,-0.00029 ± 0.062
5,ACATTAAC,0.175 ± 0.0064
6,CTACAAGC,-0.0802 ± 0.066
7,AATACGAG,0.1434 ± 0.0014
8,ATTATACA,0.174 ± 0.083
9,CGCATCTA,0.176 ± 0.0097
10,CGCCGTGA,-0.131 ± 0.031
11,AAGCTACG,0.0404 ± 0.15
12,TTAAGGAA,0.0354 ± 0.0092
13,ACCACAGG,-0.113 ± 0.031
14,ATACAGTA,0.233 ± 0.095
15,ATGTATCG,0.213 ± 0.065
16,CTACTAAC,0.237 ± 0.013
17,AACTTACG,0.0512 ± 0.088
18,CTTTGATC,-0.09609 ± 0.0009
19,CTACATAG,0.138 ± 0.14
20,ATGACTGG,-0.0322 ± 0.039
21,CCCATGGC,-0.167 ± 0.041
22,CAAGTCGC,-0.102 ± 0.035
23,TGTATACA,0.335 ± 0.051
24,CCGTCCCA,0.0086 ± 0.03
25,ATATTACC,0.244 ± 0.0062

row,Sequence,PBM 8-mer E-score
1,AATTACGC,0.0652 ± 0.043
2,CTATAACC,0.0519 ± 0.0013
3,GAAATACA,0.132 ± 0.063
4,CTTATGGA,-0.0576 ± 0.026
5,ATGCCCGG,-0.241 ± 0.076
6,GTACTACA,0.262 ± 0.072
7,AATACCTA,0.214 ± 0.067
8,AACATAAG,0.13 ± 0.07
9,AACCATTA,0.269 ± 0.0088
10,GCGTGATA,0.174 ± 0.032
11,CTCAAACA,0.079 ± 0.12
12,AAATATAC,0.209 ± 0.032
13,AACAATAA,0.247 ± 0.0054
14,AAATGTGC,0.121 ± 0.067
15,ACATGAAT,0.24 ± 0.04
16,ACCTATGA,-0.136 ± 0.034
17,TAAGATAA,0.0507 ± 0.17
18,AGCGATTC,-0.0904 ± 0.024
19,TCGGGTAA,0.00741 ± 0.027
20,GCGCTACA,-0.0407 ± 0.037
21,GCATGATA,0.249 ± 0.015
22,AATGGTAT,0.213 ± 0.019
23,ATAACTAG,0.0985 ± 0.14
24,GTGTTATA,0.2767 ± 0.0021
25,CTCCTTAC,0.0913 ± 0.013

row,Sequence,PBM 8-mer E-score
1,AATGAAAT,0.0911 ± 0.04
2,CCCGTGCG,-0.166 ± 0.0035
3,GCATGCAA,0.147 ± 0.034
4,CAGCCGTA,-0.128 ± 0.029
5,ACCACCGG,-0.2177 ± 0.00071
6,AACGCGTG,0.144 ± 0.01
7,AAAAGTAT,0.249 ± 0.044
8,ACTATATC,0.273 ± 0.02
9,ATGCATCA,0.276 ± 0.059
10,CTTATAAA,0.191 ± 0.0045
11,GCCGGTCA,-0.116 ± 0.078
12,GAGTCGGC,-0.146 ± 0.055
13,CTATTAGA,-0.0357 ± 0.074
14,CAAGAAGG,0.158 ± 0.048
15,ATATAATG,0.2202 ± 0.001
16,TCGATGAA,-0.0576 ± 0.025
17,AAACAATA,0.234 ± 0.038
18,AAATTATA,0.173 ± 0.054
19,CAATGATG,-0.00417 ± 0.0019
20,TCATGTAA,0.112 ± 0.08
21,GTTTCAAA,0.162 ± 0.01
22,GTACCACA,0.115 ± 0.043
